T cruzi growth-1 – inhibitors of T. cruzi proliferation; 77,000 compounds, 5.9% hits; T. cruzi beta-gal in NIH3T3, GalScreen luminescence, 90 h; inhibition, % at 8.34 µM; AID 624255;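 active means mean inhibition above about 93%, with at least 55% of replicates each passing it, limit read from the data, passing the limit was not always enough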
C diff growth – C. difficile growth inhibition; Clostridium difficile clinical isolate growth, OD600, 24 h; stronger effect = lower value; growth activity, negative = inhibition, % at 16 µg/mL (by protocol); 86,000 compounds, 0.25% hits; AID 1259249;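 active means mean growth activity at or below -80% and every replicate also at or below -80%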
Pf Dd2 inh – P. falciparum Dd2 growth inhibition; SYBR Green, 72 h; stronger effect = lower value; activity change, % at 10 µM; 94,000 compounds, 2.3% hits; AID 1159554; in the data active means activity change below about -80%
T cruzi growth-2 – inhibitors of T. cruzi proliferation. shares compounds with T cruzi growth-1. T. cruzi beta-gal in NIH3T3, GalScreen luminescence, 90 h. inhibition, % at 8.35 µM. 5,600 compounds, 72% hits;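 active means mean replicate inhibition above about 95% and at least 55% of replicates individually reaching it, limit read from the data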
T cruzi growth-3 – inhibitors of T. cruzi proliferation; T. cruzi beta-gal in NIH3T3, GalScreen luminescence, 90 h; AID 651740; 5,600 compounds, 21% hits; inhibition, % at 2.09 µM; shares compounds with T cruzi growth-1;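 active means mean inhibition above about 95%, with at least 55% of replicates also reaching it, limit read from the data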
NIH3T3 tox – kills mouse NIH/3T3 fibroblasts. shares compounds with T cruzi growth-1. NIH/3T3 viability, CellTiter-Glo ATP luminescence, 90 h. cytotoxicity (signal decrease), % at 8.35 µM. 5,600 compounds, 14% hits. AID 651742;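 active means mean signal decrease across replicates above about 35% based on untreated-well scatter, with enough replicates individually passing, limit read from the data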
NIH3T3 tox 2 – NIH/3T3 (mouse) viability loss; shares compounds with T cruzi growth-1; NIH/3T3 viability, CellTiter-Glo ATP luminescence, 90 h; inhibition, % at 24.9 µM; 5,600 compounds, 56% hits; AID 651744;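 active means mean loss of cell viability signal at or above a set limit, and enough replicates individually reaching it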
Large screens that a line does not name were inactive (follow-up assays come after a bar, where shown); ! = a repeat was not active. Shown are actives, neighbours in structure and some others; about 6.8% of the full set was active somewhere.

O=C(Nc1ccccc1)N1CCCCN2[C@H](CO)[C@@H](c3ccc(C#Cc4ccccc4)cc3)[C@@H]2C1	T cruzi growth-1 109 | T cruzi growth-2 inactive | T cruzi growth-3 103 | NIH3T3 tox inconclusive | NIH3T3 tox 2 104
CC(C)CC#Cc1ccc2c(c1)O[C@@H](CN(C)C(=O)Nc1ccccc1F)[C@@H](C)CN([C@H](C)CO)S2(=O)=O	T cruzi growth-1 108 | T cruzi growth-2 106 | T cruzi growth-3 inconclusive | NIH3T3 tox inactive | NIH3T3 tox 2 99
CCC(=O)N1[C@@H]2c3ccc(/C=C/c4ccccc4)c(=O)n3C[C@H]1[C@H](CO)[C@H]2C(=O)N(C)C	none
C[C@@H]1CN([C@H](C)CO)S(=O)(=O)c2ccc(C#CC3CCCC3)cc2O[C@H]1CN(C)Cc1cccnc1	T cruzi growth-1 97, Pf Dd2 inh -82 | T cruzi growth-2 inactive | T cruzi growth-3 inconclusive | NIH3T3 tox inactive | NIH3T3 tox 2 105
CN1CCN(C(=O)C[C@H]2C=C[C@@H](NS(=O)(=O)c3cccc(F)c3)[C@@H](CO)O2)CC1	none (no result: C diff growth)
Cc1noc(C)c1NC(=O)Nc1cccc2c1O[C@H](CN(C)Cc1ccc3c(c1)OCO3)[C@H](C)CN([C@@H](C)CO)C2=O	none
COc1ccc(S(=O)(=O)N(C)C[C@@H]2Oc3cc(C#CC4CC4)ccc3S(=O)(=O)N([C@H](C)CO)C[C@H]2C)cc1	T cruzi growth-1 106 | T cruzi growth-2 103 | T cruzi growth-3 inactive | NIH3T3 tox 37 | NIH3T3 tox 2 47
Cc1noc(C)c1S(=O)(=O)Nc1ccc2c(c1)C(=O)N([C@H](C)CO)C[C@H](C)[C@H](CN(C)C(=O)Nc1ccccc1)OCCCC[C@H](C)O2	none
O=C(Nc1cc(F)ccc1F)N[C@@H]1C=C[C@@H](CC(=O)N2CCc3ccccc3C2)O[C@H]1CO	none (no result: C diff growth)
C[C@H](CO)N1C[C@H](C)[C@@H](CN(C)C(=O)C2CC2)Oc2ncc(C#Cc3cccc(F)c3)cc2C1=O	none
C[C@@H]1CCCCO[C@@H](CN(C)C(=O)Nc2ccc3c(c2)OCO3)[C@@H](C)CN([C@H](C)CO)C(=O)c2cc(NC(=O)Nc3ccc(F)cc3)ccc2O1	none
C[C@@H]1CN([C@H](C)CO)C(=O)c2cc(NS(=O)(=O)c3ccc(F)cc3)ccc2O[C@@H]1CN(C)Cc1ccc(C(=O)Nc2ccccc2N)cc1	none
COc1ccc(CNC(=O)C[C@H]2C[C@H]3c4cc(NC(=O)C5CCC5)ccc4O[C@H]3[C@H](CO)O2)cc1	none
C[C@H]1CN([C@@H](C)CO)C(=O)c2cc(-c3ccc(C#N)cc3)cnc2O[C@@H]1CN(C)Cc1ccccn1	none
COc1ccc(S(=O)(=O)Nc2ccc3c(c2)C(=O)N([C@@H](C)CO)C[C@@H](C)[C@H](CN(C)S(=O)(=O)c2ccc(OC)cc2)OCCCC[C@@H](C)O3)cc1	T cruzi growth-1 inconclusive | T cruzi growth-2 108 | T cruzi growth-3 inactive | NIH3T3 tox inactive | NIH3T3 tox 2 inactive
Cc1noc(C)c1NC(=O)N[C@@H]1CC[C@H](CC(=O)Nc2ccccc2)O[C@@H]1CO	none (no result: T cruzi growth-1, Pf Dd2 inh)
CC(C)C#Cc1ccc2c(c1)O[C@H](CN(C)C(=O)Nc1ccccc1)[C@H](C)CN([C@@H](C)CO)S2(=O)=O	none (no result: T cruzi growth-1)
C[C@@H]1CN([C@H](C)CO)C(=O)c2cccc(NC(=O)Nc3ccc(C(F)(F)F)cc3)c2O[C@H]1CN(C)Cc1ccccc1	none
C[C@@H]1CN([C@@H](C)CO)S(=O)(=O)c2ccc(C#Cc3ccccc3F)cc2O[C@@H]1CN(C)C(=O)Cc1cccnc1	T cruzi growth-1 inconclusive | T cruzi growth-2 102 | T cruzi growth-3 inactive | NIH3T3 tox inactive | NIH3T3 tox 2 70
O=C(N[C@@H]1CC[C@H](CCNC(=O)C2CCOCC2)O[C@@H]1CO)c1ccccn1	none
O=C(C[C@H]1CC[C@@H]2[C@H](COC[C@@H](O)CN2CC2CCCC2)O1)NCc1ccc(Cl)cc1	none (no result: T cruzi growth-1)
C[C@H]1CN([C@@H](C)CO)S(=O)(=O)c2ccc(C#Cc3ccccc3F)cc2O[C@@H]1CN(C)C(=O)Cc1ccccc1	T cruzi growth-1 121 | T cruzi growth-2 106 | T cruzi growth-3 107 | NIH3T3 tox inactive | NIH3T3 tox 2 103
O=C(C[C@@H]1C[C@H]2c3cc(NC(=O)NC4CCCC4)ccc3O[C@H]2[C@@H](CO)O1)NCc1cccc(F)c1	none (no result: T cruzi growth-1)
CCCNC(=O)N1CC2(CN(S(=O)(=O)CC)C2)c2c([nH]c3cc(OC)ccc23)[C@H]1CO	none (no result: T cruzi growth-1)
C[C@@H]1CCCCO[C@H](CN(C)C(=O)c2ccccc2)[C@@H](C)CN([C@H](C)CO)C(=O)c2cc(NC(=O)Nc3ccc4c(c3)OCO4)ccc2O1	none
COc1ccccc1C#Cc1ccc([C@H]2[C@H](CO)N3CCCCN(C(=O)C4CCCC4)C[C@@H]23)cc1	T cruzi growth-1 107 | T cruzi growth-2 106 | T cruzi growth-3 106 | NIH3T3 tox 43 | NIH3T3 tox 2 105
CN(C)c1ccc2c(c1)[C@H]1C[C@H](CC(=O)NCc3ccc(Oc4ccccc4)cc3)O[C@H](CO)[C@H]1O2	T cruzi growth-1 135, Pf Dd2 inh -90 | T cruzi growth-2 inactive | T cruzi growth-3 inactive | NIH3T3 tox inactive | NIH3T3 tox 2 56
COc1ccc(S(=O)(=O)N(C)C[C@@H]2OCCCC[C@@H](C)Oc3ccc(NC(=O)Nc4ccc(F)cc4)cc3C(=O)N([C@@H](C)CO)C[C@H]2C)cc1	T cruzi growth-1 111 | T cruzi growth-2 107 | T cruzi growth-3 inactive | NIH3T3 tox inactive | NIH3T3 tox 2 inactive
C[C@H](CO)N1C[C@H](C)[C@@H](CN(C)Cc2ccc(C(F)(F)F)cc2)Oc2c(NC(=O)Nc3ccc(C(F)(F)F)cc3)cccc2C1=O	none
O=C(Nc1ccc(F)cc1)N1CCCCN2[C@H](CO)[C@@H](c3ccc(C#Cc4ccccc4)cc3)[C@@H]2C1	none
C[C@H]1CCCCO[C@H](CN(C)C(=O)C2CCCCC2)[C@@H](C)CN([C@@H](C)CO)C(=O)c2cc(NC(=O)Nc3cccc4ccccc34)ccc2O1	T cruzi growth-1 inconclusive | T cruzi growth-2 98 | T cruzi growth-3 104 | NIH3T3 tox inactive | NIH3T3 tox 2 inactive
C[C@H](CO)N1C[C@H](C)[C@H](CN(C)S(=O)(=O)c2ccccc2)Oc2ncc(/C=C/c3ccccc3)cc2C1=O	T cruzi growth-1 113! | T cruzi growth-2 inconclusive | T cruzi growth-3 inactive | NIH3T3 tox inactive | NIH3T3 tox 2 71
O=C(Nc1ccc2c(c1)OCO2)N[C@@H]1CC[C@@H](CCNC(=O)C2CC2)O[C@H]1CO	none (no result: C diff growth)
O=C(C[C@H]1C=C[C@@H](NC(=O)Nc2ccc3c(c2)OCO3)[C@H](CO)O1)NCc1ccc2c(c1)OCO2	none

Source: PubChem
